The full data set covers some 7,900 targets. This sample favours those with a hit. About 0.6% of all pairs of compound and target were hits.
Experiments:
Assay in all cases: log2 fold change, soluble protein after heating vs DMSO (PISA); higher = thermal stabilisation; K562 cells, 10 uM, 30 min; active = over 0.2 and 3.5 SD of the protein, either way, in both replicates (recomputed)
bafetinib = compound: Cc1ccc(NC(=O)c2ccc(CN3CC[C@H](N(C)C)C3)c(C(F)(F)F)c2)cc1Nc1nccc(-c2cncnc2)n1 [bafetinib]
Outline: (§1)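 K562 cells at 2×10^6 cells/mL were given 10 μM compound for 30 min. Aliquots then went through 3 min of heating across 48°C-58°C, were pooled, and were extracted in PBS with 0.5% NP-40 at 4°C, and the supernatant after 21,000xg for 90 min was quantified by TMTpro 16plex LC-MS/MS with channel sums equalised. Thermal stability relative to control samples, from duplicates, is given as log2 fold change.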

[1] = compound: Cc1cccc(CC(=O)N2CCc3c2ccc(-c2cn(C)c4ncnc(N)c24)c3F)n1
Outline: as §1

nilotinib = compound: Cc1cn(-c2cc(NC(=O)c3ccc(C)c(Nc4nccc(-c5cccnc5)n4)c3)cc(C(F)(F)F)c2)cn1 [nilotinib]
Outline: as §1

[2] = compound: Cc1nc(Nc2n[nH]c3c2CN(C(=O)N[C@H](CN(C)C)c2ccccc2)C3(C)C)c2sccc2n1
Outline: as §1

dasatinib = compound: Cc1nc(Nc2ncc(C(=O)Nc3c(C)cccc3Cl)s2)cc(N2CCN(CCO)CC2)n1 [dasatinib]
Outline: as §1

[3] = compound: Cc1ncc(-c2ccnc(Nc3ccc(S(C)(=O)=O)cc3)n2)n1C(C)C
Outline: as §1

[4] = compound: Cn1cc(-c2ccc3c(c2)CCN3C(=O)Cc2cccc(C(F)(F)F)c2)c2c(N)ncnc21
Outline: as §1

[5] = compound: Cn1cc(-c2ccc3nnc(C(F)(F)c4ccc5ncccc5c4)n3n2)cn1
Outline: as §1

tipifarnib = compound: Cn1cncc1[C@@](N)(c1ccc(Cl)cc1)c1ccc2c(c1)c(-c1cccc(Cl)c1)cc(=O)n2C [tipifarnib]
Outline: as §1

mubritinib = compound: FC(F)(F)c1ccc(/C=C/c2nc(COc3ccc(CCCCn4ccnn4)cc3)co2)cc1 [mubritinib]
Outline: as §1

[6] = compound: NC(=O)Nc1cc(-c2cccc(F)c2)sc1C(=O)N[C@H]1CCCNC1
Outline: as §1

[7] = compound: NC(=O)c1cnc(N[C@@H]2CCCC[C@@H]2N)nc1Nc1cccc(-n2nccn2)c1
Outline: as §1

[8] = compound: NC1(c2ccc(-c3nc4ccn5c(=O)[nH]nc5c4cc3-c3ccccc3)cc2)CCC1
Outline: as §1

[9] = compound: NCC(=O)Nc1ccc(-n2nc(C(F)(F)F)cc2-c2ccc3c(ccc4ccccc43)c2)cc1
Outline: as §1

entinostat = compound: Nc1ccccc1NC(=O)c1ccc(CNC(=O)OCc2cccnc2)cc1 [entinostat]
Outline: as §1

vorinostat = compound: O=C(CCCCCCC(=O)Nc1ccccc1)NO [vorinostat]
Outline: as §1

citarinostat = compound: O=C(CCCCCCNC(=O)c1cnc(N(c2ccccc2)c2ccccc2Cl)nc1)NO [citarinostat]
Outline: as §1

silmitasertib = compound: O=C(O)c1ccc2c(c1)nc(Nc1cccc(Cl)c1)c1ccncc12 [silmitasertib]
Outline: as §1

[10] = compound: O=C1NC(=O)C(c2cnc3ccccn23)=C1c1cn2c3c(cc(F)cc13)CN(C(=O)N1CCCCC1)CC2
Outline: as §1

[11] = compound: c1cc(OCCN2CCCCC2)cc(-c2n[nH]c3ccc(-c4nnc[nH]4)cc23)c1
Outline: as §1

Measured: log2 fold change

MSH2 (UniProt P43246)
UniProt P43246, sequence (P43246 whole entry, looked up): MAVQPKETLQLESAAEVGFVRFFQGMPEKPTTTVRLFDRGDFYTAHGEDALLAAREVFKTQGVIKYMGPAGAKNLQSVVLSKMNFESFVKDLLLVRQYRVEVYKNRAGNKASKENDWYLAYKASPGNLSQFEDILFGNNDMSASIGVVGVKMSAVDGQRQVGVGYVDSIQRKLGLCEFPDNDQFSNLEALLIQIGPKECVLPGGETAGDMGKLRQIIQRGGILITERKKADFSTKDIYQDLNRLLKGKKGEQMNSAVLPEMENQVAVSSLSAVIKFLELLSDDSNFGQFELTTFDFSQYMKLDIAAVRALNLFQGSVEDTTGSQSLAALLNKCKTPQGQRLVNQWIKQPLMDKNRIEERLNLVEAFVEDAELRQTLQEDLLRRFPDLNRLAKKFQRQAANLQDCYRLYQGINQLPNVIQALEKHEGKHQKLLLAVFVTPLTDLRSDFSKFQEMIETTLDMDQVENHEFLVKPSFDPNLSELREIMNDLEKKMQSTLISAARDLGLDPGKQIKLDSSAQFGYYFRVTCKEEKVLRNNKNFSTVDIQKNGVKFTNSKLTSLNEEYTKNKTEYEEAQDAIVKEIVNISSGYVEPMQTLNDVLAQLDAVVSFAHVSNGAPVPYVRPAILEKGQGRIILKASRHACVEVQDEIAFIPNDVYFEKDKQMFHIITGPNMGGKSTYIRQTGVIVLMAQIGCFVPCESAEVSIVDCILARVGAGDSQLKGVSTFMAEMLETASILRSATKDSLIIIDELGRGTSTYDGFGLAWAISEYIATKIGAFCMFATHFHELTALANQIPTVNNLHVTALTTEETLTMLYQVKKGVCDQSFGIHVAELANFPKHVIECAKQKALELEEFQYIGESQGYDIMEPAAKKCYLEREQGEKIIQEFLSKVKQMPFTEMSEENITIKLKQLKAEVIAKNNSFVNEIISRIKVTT
inactive: bafetinib 0 | [1] 0.04 | nilotinib -0.003 | [2] -0.103 | dasatinib -0.038 | [3] 0.034 | [4] 0.024 | [5] 0.035 | tipifarnib -0.063 | mubritinib 0.156 | [6] -0.069 | [7] -0.06 | [8] -0.109 | [9] -0.138 | entinostat 0.074 | vorinostat 0.032 | citarinostat 0.089 | silmitasertib 0.037 | [10] -0.091 | [11] -0.003

MRPS24 (UniProt Q96EL2)
inactive: bafetinib 0.283 | [1] 0.183 | nilotinib -0.195 | [2] 0.057 | dasatinib -0.024 | [3] 0.028 | [4] -0.141 | [5] 0.008 | tipifarnib -0.035 | mubritinib 0.186 | [6] -0.015 | [7] -0.016 | [8] -0.021 | [9] -0.086 | entinostat 0.001 | vorinostat 0.04 | citarinostat -0.053 | silmitasertib -0.096 | [10] -0.074 | [11] -0.105

NRDC isoform 2 (UniProt O43847)
inactive: bafetinib 0.022 | [1] 0.072 | nilotinib -0.019 | [2] -0.023 | dasatinib -0.133 | [3] 0.011 | [4] -0.01 | [5] -0.044 | tipifarnib -0.129 | mubritinib 0.088 | [6] -0.01 | [7] -0.044 | [8] -0.057 | [9] -0.036 | entinostat 0.043 | vorinostat 0.04 | citarinostat 0.024 | silmitasertib 0.025 | [10] -0.05 | [11] -0.06

MRPL46 (UniProt Q9H2W6)
inactive: bafetinib 0.06 | [1] 0.014 | nilotinib -0.03 | [2] -0.002 | dasatinib -0.006 | [3] -0.016 | [4] -0.019 | [5] 0.06 | tipifarnib 0.095 | mubritinib -0.003 | [6] -0.067 | [7] 0.009 | [8] 0.023 | [9] -0.014 | entinostat -0.003 | vorinostat 0.011 | citarinostat 0.007 | silmitasertib 0.005 | [10] 0.028 | [11] -0.062

NOSIP (UniProt Q9Y314)
UniProt Q9Y314, sequence (Q9Y314 whole entry, looked up): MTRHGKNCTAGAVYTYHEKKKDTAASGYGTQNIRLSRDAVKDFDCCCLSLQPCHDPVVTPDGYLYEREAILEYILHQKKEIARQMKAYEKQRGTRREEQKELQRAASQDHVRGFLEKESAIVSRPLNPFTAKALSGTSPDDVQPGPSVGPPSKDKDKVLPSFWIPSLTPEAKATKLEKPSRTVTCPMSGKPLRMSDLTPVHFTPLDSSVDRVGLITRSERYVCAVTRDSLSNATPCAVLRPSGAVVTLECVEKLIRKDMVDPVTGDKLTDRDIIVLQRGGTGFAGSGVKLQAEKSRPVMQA
inactive: bafetinib 0.085 | [1] 0.066 | nilotinib -0.11 | [2] -0.277 | dasatinib -0.229 | [3] 0.247 | [4] -0.063 | [5] -0.111 | tipifarnib -0.128 | mubritinib -0.098 | [6] 0 | [7] -0.004 | [8] -0.095 | [9] -0.121 | entinostat 0.16 | vorinostat 0.163 | citarinostat 0.136 | silmitasertib 0.082 | [10] -0.095 | [11] 0.019

NFATC2IP (UniProt Q8NCF5)
UniProt Q8NCF5, sequence (Q8NCF5 whole entry, looked up): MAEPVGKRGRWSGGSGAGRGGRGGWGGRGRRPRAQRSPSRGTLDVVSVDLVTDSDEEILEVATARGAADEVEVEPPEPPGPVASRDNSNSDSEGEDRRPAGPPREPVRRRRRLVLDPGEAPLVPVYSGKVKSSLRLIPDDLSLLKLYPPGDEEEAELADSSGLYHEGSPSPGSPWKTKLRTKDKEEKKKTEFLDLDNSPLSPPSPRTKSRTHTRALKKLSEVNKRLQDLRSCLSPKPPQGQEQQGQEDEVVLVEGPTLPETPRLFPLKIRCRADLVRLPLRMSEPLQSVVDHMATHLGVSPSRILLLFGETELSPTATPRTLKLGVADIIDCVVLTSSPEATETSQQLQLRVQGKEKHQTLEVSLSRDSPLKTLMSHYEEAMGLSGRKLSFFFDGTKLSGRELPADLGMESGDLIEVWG
inactive: bafetinib 0.065 | [1] -0.029 | nilotinib 0.001 | [2] -0.153 | dasatinib -0.096 | [3] -0.146 | [4] 0.097 | [5] 0.049 | tipifarnib -0.003 | mubritinib 0.051 | [6] -0.016 | [7] -0.017 | [8] -0.087 | [9] -0.011 | entinostat 0.035 | vorinostat 0.078 | citarinostat 0.075 | silmitasertib -0.017 | [10] 0.02 | [11] -0.011

ORC3 isoform 2 (UniProt Q9UBD5)
UniProt Q9UBD5, sequence (Q9UBD5 whole entry, looked up): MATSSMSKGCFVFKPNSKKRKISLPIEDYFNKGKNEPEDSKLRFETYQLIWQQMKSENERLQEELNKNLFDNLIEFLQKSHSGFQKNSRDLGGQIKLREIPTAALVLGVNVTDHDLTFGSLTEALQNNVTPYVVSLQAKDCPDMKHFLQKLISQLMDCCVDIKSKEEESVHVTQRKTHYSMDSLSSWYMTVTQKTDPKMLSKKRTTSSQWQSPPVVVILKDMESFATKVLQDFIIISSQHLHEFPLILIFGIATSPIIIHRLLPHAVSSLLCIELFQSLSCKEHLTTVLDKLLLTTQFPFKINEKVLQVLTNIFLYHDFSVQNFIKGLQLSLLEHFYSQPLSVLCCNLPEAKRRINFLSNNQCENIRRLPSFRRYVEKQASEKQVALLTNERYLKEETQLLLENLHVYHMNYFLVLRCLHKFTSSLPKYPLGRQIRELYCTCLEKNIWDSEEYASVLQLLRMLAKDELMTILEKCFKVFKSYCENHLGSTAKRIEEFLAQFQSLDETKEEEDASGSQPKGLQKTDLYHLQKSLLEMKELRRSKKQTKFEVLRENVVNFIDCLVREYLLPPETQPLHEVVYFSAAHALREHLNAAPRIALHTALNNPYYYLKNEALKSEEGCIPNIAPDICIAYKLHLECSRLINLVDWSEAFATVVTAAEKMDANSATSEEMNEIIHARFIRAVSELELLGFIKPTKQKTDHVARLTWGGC
inactive: bafetinib -0.032 | [1] 0.099 | nilotinib -0.262 | [2] -0.254 | dasatinib -0.298 | [3] -0.118 | [4] 0.067 | [5] 0.109 | tipifarnib 0.086 | mubritinib 0.029 | [6] 0.018 | [7] -0.09 | [8] -0.093 | [9] -0.142 | entinostat -0.004 | vorinostat 0.236 | citarinostat 0.023 | silmitasertib 0.058 | [10] 0.008 | [11] -0.188

OTULIN (UniProt Q96BN8)
UniProt Q96BN8, sequence (Q96BN8 whole entry, looked up): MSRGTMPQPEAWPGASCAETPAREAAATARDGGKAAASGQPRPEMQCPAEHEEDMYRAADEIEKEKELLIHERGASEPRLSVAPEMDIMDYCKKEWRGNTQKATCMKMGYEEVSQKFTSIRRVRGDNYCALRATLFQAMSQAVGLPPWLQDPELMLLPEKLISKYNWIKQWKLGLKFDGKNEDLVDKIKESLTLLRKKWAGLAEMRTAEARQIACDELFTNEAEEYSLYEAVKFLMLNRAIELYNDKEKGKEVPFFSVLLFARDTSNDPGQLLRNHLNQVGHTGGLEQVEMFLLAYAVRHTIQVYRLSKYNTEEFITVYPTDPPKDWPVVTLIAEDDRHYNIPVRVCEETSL
inactive: bafetinib -0.039 | [1] 0.066 | nilotinib -0.091 | [2] -0.124 | dasatinib -0.169 | [3] 0.033 | [4] -0.051 | [5] 0.235 | tipifarnib -0.081 | mubritinib 0.152 | [6] 0.008 | [7] -0.017 | [8] -0.183 | [9] -0.093 | entinostat 0.097 | vorinostat 0.038 | citarinostat -0.005 | silmitasertib 0.086 | [10] -0.143 | [11] -0.077

NSMCE2 (UniProt Q96MF7)
UniProt Q96MF7, sequence (Q96MF7 whole entry, looked up): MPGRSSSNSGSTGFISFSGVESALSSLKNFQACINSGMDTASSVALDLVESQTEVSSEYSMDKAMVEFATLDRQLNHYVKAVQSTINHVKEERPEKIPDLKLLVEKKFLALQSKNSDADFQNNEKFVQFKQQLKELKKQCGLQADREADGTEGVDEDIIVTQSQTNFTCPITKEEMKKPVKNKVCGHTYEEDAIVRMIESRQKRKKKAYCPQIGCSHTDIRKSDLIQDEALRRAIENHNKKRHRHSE
inactive: bafetinib -0.059 | nilotinib 0.014 | [2] -0.202 | dasatinib 0.025 | [3] 0.016 | [4] 0.016 | [5] -0.104 | tipifarnib 0.008 | mubritinib 0.009 | [6] 0.065 | [7] -0.027 | [8] -0.008 | [9] -0.046 | entinostat -0.115 | vorinostat 0.128 | citarinostat -0.04 | silmitasertib 0.055 | [10] -0.068 | [11] -0.069
active: [1] 0.282

NTMT1 (UniProt Q9BV86)
UniProt Q9BV86, sequence (Q9BV86 whole entry, looked up): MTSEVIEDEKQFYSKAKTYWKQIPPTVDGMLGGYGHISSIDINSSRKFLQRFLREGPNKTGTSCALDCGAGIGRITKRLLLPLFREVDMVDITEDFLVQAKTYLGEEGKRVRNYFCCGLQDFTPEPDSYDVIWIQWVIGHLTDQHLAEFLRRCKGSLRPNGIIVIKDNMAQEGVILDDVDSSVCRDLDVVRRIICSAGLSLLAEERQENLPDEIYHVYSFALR
inactive: bafetinib 0.009 | [1] 0.068 | nilotinib 0.056 | [2] 0 | dasatinib -0.036 | [3] 0.023 | [4] 0.073 | [5] 0.076 | tipifarnib 0.043 | mubritinib 0.138 | [6] -0.035 | [7] 0.027 | [8] 0.077 | [9] -0.002 | entinostat 0.024 | vorinostat -0.089 | citarinostat -0.069 | silmitasertib -0.028 | [10] -0.029

NCOA7 (UniProt Q8NI08)
inactive: bafetinib -0.017 | [1] 0.154 | nilotinib -0.044 | [2] -0.046 | dasatinib -0.144 | [3] -0.039 | [4] 0.085 | [5] 0.004 | tipifarnib -0.125 | mubritinib 0.054 | [6] -0.061 | [7] -0.036 | [8] -0.068 | [9] -0.033 | entinostat -0.067 | vorinostat 0.026 | citarinostat -0.001 | silmitasertib 0.022 | [10] -0.093 | [11] -0.005

MKRN2 (UniProt Q9H000)
UniProt Q9H000, sequence (Q9H000 whole entry, looked up): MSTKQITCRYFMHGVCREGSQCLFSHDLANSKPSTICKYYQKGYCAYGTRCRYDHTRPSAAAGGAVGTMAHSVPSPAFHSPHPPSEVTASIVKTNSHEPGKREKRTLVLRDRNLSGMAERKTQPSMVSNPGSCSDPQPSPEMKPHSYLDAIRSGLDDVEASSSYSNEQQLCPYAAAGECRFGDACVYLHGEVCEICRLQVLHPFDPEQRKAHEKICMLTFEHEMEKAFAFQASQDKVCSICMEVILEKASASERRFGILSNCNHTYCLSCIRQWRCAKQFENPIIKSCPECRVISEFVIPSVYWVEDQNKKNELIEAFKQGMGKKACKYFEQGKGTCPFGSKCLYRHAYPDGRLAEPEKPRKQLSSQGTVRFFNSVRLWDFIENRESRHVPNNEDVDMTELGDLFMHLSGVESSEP
inactive: bafetinib 0.073 | [1] -0.194 | nilotinib -0.048 | [2] -0.062 | dasatinib -0.088 | [3] 0.066 | [4] -0.284 | [5] -0.099 | tipifarnib -0.01 | mubritinib -0.142 | [6] -0.007 | [7] 0 | [8] 0.094 | [9] -0.044 | entinostat 0.104 | vorinostat 0.228 | citarinostat 0.042 | silmitasertib 0.047 | [10] 0.052 | [11] -0.129

NCL (UniProt P19338)
UniProt P19338, sequence (P19338 whole entry, looked up): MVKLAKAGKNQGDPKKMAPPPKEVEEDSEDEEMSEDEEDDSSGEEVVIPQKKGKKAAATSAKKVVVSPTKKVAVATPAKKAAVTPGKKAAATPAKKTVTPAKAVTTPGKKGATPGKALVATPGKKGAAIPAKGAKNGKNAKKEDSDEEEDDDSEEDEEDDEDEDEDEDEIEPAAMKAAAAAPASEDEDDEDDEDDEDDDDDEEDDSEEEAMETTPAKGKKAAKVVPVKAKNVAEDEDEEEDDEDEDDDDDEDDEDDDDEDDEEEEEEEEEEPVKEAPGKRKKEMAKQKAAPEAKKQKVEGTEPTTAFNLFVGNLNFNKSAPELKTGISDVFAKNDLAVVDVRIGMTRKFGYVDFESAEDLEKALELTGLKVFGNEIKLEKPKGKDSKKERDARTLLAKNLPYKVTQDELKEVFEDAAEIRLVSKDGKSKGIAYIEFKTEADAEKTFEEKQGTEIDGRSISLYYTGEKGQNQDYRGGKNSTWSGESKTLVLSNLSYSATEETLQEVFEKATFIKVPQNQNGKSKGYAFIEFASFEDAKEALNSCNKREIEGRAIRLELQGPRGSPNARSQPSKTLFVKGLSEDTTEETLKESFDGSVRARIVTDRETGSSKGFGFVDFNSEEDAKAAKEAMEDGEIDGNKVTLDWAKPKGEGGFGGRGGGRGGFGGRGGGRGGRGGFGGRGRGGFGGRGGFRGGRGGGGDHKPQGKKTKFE
inactive: bafetinib 0.272 | [1] 0 | nilotinib -0.033 | [2] 0.026 | dasatinib 0.209 | [3] 0.051 | [4] -0.445 | [5] -0.237 | tipifarnib 0.225 | mubritinib -0.325 | [6] 0.015 | [7] 0.024 | [8] 0.331 | [9] 0.156 | entinostat -0.093 | vorinostat -0.018 | citarinostat -0.105 | silmitasertib 0.2 | [10] 0.147 | [11] -0.171

MRPS25 (UniProt P82663)
inactive: bafetinib 0.125 | [1] 0.158 | nilotinib -0.144 | [2] -0.043 | dasatinib -0.105 | [3] 0.044 | [4] 0.037 | [5] 0 | tipifarnib -0.077 | mubritinib 0.069 | [6] -0.031 | [7] 0.046 | [8] 0.04 | [9] 0.04 | entinostat 0.021 | vorinostat -0.036 | citarinostat 0.073 | silmitasertib -0.053 | [10] 0.062 | [11] -0.074

NMT1 (UniProt P30419)
UniProt P30419, sequence (P30419 whole entry, looked up): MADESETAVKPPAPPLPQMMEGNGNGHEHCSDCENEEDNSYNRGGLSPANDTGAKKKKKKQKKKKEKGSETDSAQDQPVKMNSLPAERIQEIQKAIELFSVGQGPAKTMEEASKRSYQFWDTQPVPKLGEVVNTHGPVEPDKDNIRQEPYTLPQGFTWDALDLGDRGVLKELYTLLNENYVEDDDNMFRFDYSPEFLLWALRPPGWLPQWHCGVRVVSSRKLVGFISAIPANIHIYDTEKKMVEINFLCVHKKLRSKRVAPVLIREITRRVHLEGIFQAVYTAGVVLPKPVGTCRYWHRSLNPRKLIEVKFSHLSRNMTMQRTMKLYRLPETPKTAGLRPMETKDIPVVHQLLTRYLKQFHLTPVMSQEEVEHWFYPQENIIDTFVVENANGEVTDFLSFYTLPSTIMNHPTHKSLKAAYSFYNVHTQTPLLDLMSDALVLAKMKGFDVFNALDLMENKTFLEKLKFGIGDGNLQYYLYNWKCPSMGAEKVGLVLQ
inactive: bafetinib 0.064 | [1] -0.026 | nilotinib 0.049 | [2] 0.06 | dasatinib -0.012 | [3] -0.003 | [4] 0.026 | [5] -0.001 | tipifarnib -0.026 | mubritinib 0.076 | [6] -0.006 | [7] -0.043 | [8] -0.052 | [9] -0.129 | entinostat 0.008 | vorinostat 0.031 | citarinostat -0.012 | silmitasertib -0.015 | [10] 0.022
active: [11] -0.52

MRPS12 (UniProt O15235)
inactive: bafetinib 0.269 | [1] 0.146 | nilotinib -0.161 | [2] 0.073 | dasatinib 0.062 | [3] -0.024 | [4] -0.045 | [5] 0.111 | tipifarnib -0.082 | mubritinib 0.143 | [6] 0.207 | [7] -0.053 | [8] -0.005 | [9] 0.221 | entinostat -0.017 | vorinostat 0.038 | citarinostat 0.01 | silmitasertib -0.007 | [10] 0.101 | [11] -0.056

Reference: the supplement of paper PMC10849652
